Screens from PubChem BioAssay.
HCMV antiviral: qHTS Assay for inhibitors of the human cytomegalovirus (HCMV) | HFF cells, HCMV-luciferase reporter, 72 h; hits give low values | activity change, negative = inhibition, % at 57.5 µM | 410,000 compounds, 4.5% hits | AID 1259415, 2018; in the data active = activity change below about -60%; inconclusive = no clear call, values can overlap the other calls; inactive = above about -39%
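Luciferase read-out from HCMV-luciferase-infected HFFs (MOI 1 PFU/cell) 72 h post infection at 37C; compounds added after 16 h cell attachment; activity normalized between buffer-only basal and Salinomycin (10uM) inhibitor controls.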
HCV inhibitor: qHTS Assay for Inhibitors of Hepatitis C Virus (HCV); 340,000 compounds, 3.4% hits; AID 651820, 2012; Potency, µM (titrated, usually from 41.8 µM), without a hit: at the highest dose activity change, negative = inhibition, most hits filed as inhibitors; Huh7.5.1 HCVcc-Cre infection, luciferase reporter, 44 h; also: potency is read from the fitted curve at half-maximal effect
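A cell-based infection assay in which seeded cells (1,000 per well) receive test compound after 4 h, are inoculated with HCVcc-Cre at approximately 0.5 moi, and are incubated 44 h before luminescence detection.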
Pf growth 48h: Primary qHTS for delayed death inhibitors of the malarial parasite plastid, 48 hour incubation; 310,000 compounds, 5.9% hits; AID 504832, 2011; Potency, µM (doses to about 28.7 µM), inactives show at the top dose activity change, negative = inhibition, most hits filed as inhibitors; P. falciparum luciferase growth in erythrocytes, 48 h; also: potency is read from the fitted curve at half-maximal effect
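In quantitative HTS format, infected erythrocytes bearing luciferase-reporter parasites were treated for a single generation at 37 C. Luminescence after adding detection reagent served as the growth measure.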
Pf growth 96h: Primary qHTS for delayed death inhibitors of the malarial parasite plastid, 96 hour incubation. AID 504834, 2011. P. falciparum luciferase reporter growth, 96 h. 320,000 compounds, 6.9% hits. Potency, µM (series often up to 28.7 µM), for the others: at the highest dose activity change, negative = inhibition, usual class: inhibitors; also: potency is read from the fitted curve at half-maximal effect
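Erythrocytes infected with luciferase-expressing P. falciparum were dispensed at 2% hematocrit and 0.05% parasitemia (final), then incubated with compounds 96 hours at 37 C in 5% CO2. Luminescence after detection reagent addition reported growth.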
The depositor's hits bear a star; u = inconclusive; x = not tested or not shown; ! = not confirmed by another sample. Most compounds without a hit are left out; they make up all but 13% or so of the library. Unless noted, calls follow the shape of the dose curve; as a rule, active = well fitted inhibition curve with a large enough effect; inconclusive = small, poorly fitted or top-dose-only effect, or another doubt; inactive = no such curve, though single readings can be large or run the other way. % is scaled to controls: 0 for no effect and ±100 for the full control effect.

SMILES	HCMV antiviral	HCV inhibitor	Pf growth 48h	Pf growth 96h
COc1ccc(Cc2nc3ccc(C(=O)N4CCCCC4CCO)cc3o2)cc1 (centres undefined)	-21.0	11.5%	-20.6%	7.38µM*
CCCCCCSc1cccc(-c2nc3ccccn3c2NCc2ccccc2)c1	-65.3*!	-22.1%	x	x
COc1ccc(C(=O)Nc2ccc(Cl)cc2F)cc1S(=O)(=O)N1CCCC1	u	u	11.7µM*	9.28µM*
OC(CNCc1ccccc1)c1ccccc1 (centres undefined)	1.6	-18.9%	9.28µM*	u
CCOc1ccccc1OCCCC(=O)Nc1ccc(OC)nc1	-11.2	u	-8.3%	u
CCOC(=O)c1c(N2C(=O)C3C4C=CC(C4)C3C2=O)sc2c1CCC(C)C2 (centres undefined)	-32.0	-1.2%	1.0%	13.1µM*
Cc1c(-c2ccccc2)[nH]n2c(=O)c3c(nc12)CCCC3	-13.2	-22.2%	u	u
CCN(CC)c1ccc(C(=O)OCC(=O)NC2CCCCC2C)cc1 (centres undefined)	-9.7	-23.5%	x	-2.2%
CCOc1ccc(NC(=O)c2oc3ccccc3c2NC(=O)Cc2cccc(C)c2)cc1	9.6	x	x	x
COc1cc(CCC(=O)N2CCN(c3ccc(N4CCOCC4)nn3)CC2)cc(OC)c1OC	x	x	x	7.38µM*
CCOC(=O)c1c(C)[nH]c(C)c1S(=O)(=O)N1CCC(C(=O)NCc2ccccc2Cl)CC1	-3.6	x	x	x
O=C(c1ccc2c(c1)OCO2)N1C[C@@H]2[C@H](c3ccccc31)[C@H](CO)N2CC1CCCC1	-26.5	x	x	x
CC(C)COc1ccc(C(=O)Nc2cc(S(=O)(=O)N3CCOCC3)ccc2N2CCCC2)cc1	2.2	-24.9%	8.28µM*	u
O=C(Cc1ncn[nH]1)NCCc1ccccc1	-5.2	1.1%	x	7.38µM*
O=C(O)[C@@H](c1ccccc1)N1Cc2ccccc2C1=O	6.6	2.9%	x	u
Cc1nn(CC(O)CN2c3ccccc3Sc3ccccc32)c(C)c1Br (centres undefined)	-13.1	u	x	2.62µM*
COc1ccc(-n2nc(C(=O)Nc3ccc(OC)c(OC)c3)c3c4ccccc4n(C)c3c2=O)cc1	-64.4*	u	x	u
CCn1cc(CN2CCCC(C(=O)Nc3cccc(-c4cc5ccccc5[nH]4)c3)C2)cn1 (centres undefined)	-14.2	u	10.4µM*	85.7%
Cc1ccc(N(Cc2cccs2)C(=O)COc2ccccc2[N+](=O)[O-])cc1	-68.3*	x	x	x
COc1ccc(CN2C(=O)CN(S(C)(=O)=O)CC2(C)C(=O)Nc2c(C)cccc2C)cc1OC (centres undefined)	92.7	x	x	x
CCCCN(C)CCNC(=O)c1cc(-c2ccc(Cl)s2)nc2ccccc12	-101.0*	x	x	x
COc1ccc([N+](=O)[O-])cc1NCc1cccnc1	10.5	7.94µM*	39.5%	-21.0%
CC(=O)N=c1c(C#N)cc2c(=O)n3cccc(C)c3nc2n1Cc1ccco1	u	11.2µM*	0.0%	u
COc1ccc(NC(=O)CCCc2nc(-c3ccco3)no2)c(OC)c1	-14.0	x	x	x
CCOC(=O)c1cnn2c(C)cc(-c3ccccc3)nc12	41.7	10µM*	63.2%	u
SMILES	HCMV antiviral	HCV inhibitor	Pf growth 48h	Pf growth 96h
CN1C(=O)c2ccccc2N(C)C1c1ccc(F)cc1 (centres undefined)	21.6	12.0%	u	2.9%
CCN(CC)S(=O)(=O)c1cccc(-c2nnc(SCCCC(=O)c3ccc(F)cc3)o2)c1	-38.2	u	9.28µM*	0.0%
O=C(O)c1cccc(Nc2nc(-c3cccnc3)nc3ccccc23)c1	-30.4	18.5%	4.0%	u
CC(C)(C)CN1CCNC[C@H]1Cc1cccc2ccccc12	61.6	u	u	9.28µM*
COc1ccc(N2C(=O)[C@@H]3[C@H](C2=O)[C@H]2c4ccccc4C=CN2[C@@H]3C(=O)Nc2ccccc2)cc1	94.6	-16.7%	x	9.28µM*
Cc1cc(Br)cn2c(Cc3ccsc3)c(-c3ccc(F)cc3)nc12	8.9	x	x	x
CCCc1cc(-c2n[nH]c(C(=O)OCC)c2-c2cscn2)c(O)cc1O	-86.8*	u	u	u
Cc1cc2cc3c(cc2nc1SCc1ccc(C(=O)O)cc1)OCCO3	20.4	u	11.1%	9.28µM*
COc1ccc(NC(=O)N[C@H]2CC[C@@]34CCCN3C(=O)CCC[C@H]4C2Cc2ccccc2)cc1 (some centres undefined)	4.8	x	x	x
CC(C)Oc1ccc(C(=O)/C(=C\c2cccs2)c2nc3ccccc3o2)cc1	-72.7*	u	u	u
COC(=O)[C@]12CCCCC=C1N(Cc1ccc3c(c1)OCO3)C(=O)[C@H](CC(=O)N1CCCCC1)C2	-69.7*	x	x	x
O=C(COc1ccccc1-c1nc(-c2ccccc2)no1)Nc1ccccc1[N+](=O)[O-]	-1.9	x	x	x
CC(=O)Nc1ccc(-c2csc(NC(=O)C3CCN(S(=O)(=O)c4cccs4)CC3)n2)cc1	-69.3*	u	2.08µM*	u
Cc1ccc(CNc2nc(NC(C)C)nc3ccsc23)c(C)c1	-8.0	x	x	x
O=C1c2cccc(Sc3ccccc3)c2C(=O)c2c(Sc3ccccc3)cccc21	13.7	-4.3%	13.1µM*	u
CCOc1ccc2nc(NC(NC(C)=O)(C(=O)OC)C(F)(F)F)sc2c1 (centres undefined)	-6.3	7.7%	4.5%	7.38µM*
Cc1ccc2ccc3cc(C(=O)N4CCN(c5ccccc5)CC4)nc3c2[nH]1	-31.2	x	x	x
c1ccc(-c2oc3ncnc(NCCCn4ccnc4)c3c2-c2ccccc2)cc1	x	11.2µM*	13.1µM*	22.3%
COc1ccc(/C=N/NC(=S)Nc2ccccc2)cc1COc1ccccc1F	-34.7	-1.5%	-23.6%	u
CC(C)[N+](C)(C)CC(O)COc1cccc2ccccc12 (centres undefined)	x	x	6.01µM*	24.3%
CNC(=O)c1c(NC(=O)c2cc(=O)c3ccccc3o2)sc2c1CCC2	31.2	x	x	x
COc1ccc([C@@H]2CC=C(C(=O)O)[C@H](c3ccc(F)cc3)N2S(=O)(=O)c2ccc(C)cc2)cc1OC	10.1	-0.1%	u	10.4µM*
COc1ccccc1-n1c(SCC(=O)NCc2ccc3c(c2)OCO3)nc2cc([N+](=O)[O-])ccc21	-10.9	25.1µM*	u	u
COCCOc1nc2c(c(=O)n(C)c(=O)n2C)n1Cc1cccc(OC)c1	u	11.2µM*	x	u
Cc1oc2c(CN3CCCCC3)c(O)ccc2c(=O)c1-c1ccc(Cl)cc1	x	1.7%	1.65µM*	u
